# Records with an inconclusive call do not appear. Active and inactive are the calls of the source. The call rests on the fitted dose curve; in most records, active means well fitted activation curve with a large enough effect in the signal ratio in the repeat runs, with a control signal flat (not every such curve was filed as active); inconclusive means weak or mixed curves, or effect the other way; inactive means no such curve, though single readings can be large or run the other way; the % refers to the signal ratio.
# Target: Androgen receptor (Homo sapiens) (UniProt P10275)
# Sequence (P10275 whole entry, looked up): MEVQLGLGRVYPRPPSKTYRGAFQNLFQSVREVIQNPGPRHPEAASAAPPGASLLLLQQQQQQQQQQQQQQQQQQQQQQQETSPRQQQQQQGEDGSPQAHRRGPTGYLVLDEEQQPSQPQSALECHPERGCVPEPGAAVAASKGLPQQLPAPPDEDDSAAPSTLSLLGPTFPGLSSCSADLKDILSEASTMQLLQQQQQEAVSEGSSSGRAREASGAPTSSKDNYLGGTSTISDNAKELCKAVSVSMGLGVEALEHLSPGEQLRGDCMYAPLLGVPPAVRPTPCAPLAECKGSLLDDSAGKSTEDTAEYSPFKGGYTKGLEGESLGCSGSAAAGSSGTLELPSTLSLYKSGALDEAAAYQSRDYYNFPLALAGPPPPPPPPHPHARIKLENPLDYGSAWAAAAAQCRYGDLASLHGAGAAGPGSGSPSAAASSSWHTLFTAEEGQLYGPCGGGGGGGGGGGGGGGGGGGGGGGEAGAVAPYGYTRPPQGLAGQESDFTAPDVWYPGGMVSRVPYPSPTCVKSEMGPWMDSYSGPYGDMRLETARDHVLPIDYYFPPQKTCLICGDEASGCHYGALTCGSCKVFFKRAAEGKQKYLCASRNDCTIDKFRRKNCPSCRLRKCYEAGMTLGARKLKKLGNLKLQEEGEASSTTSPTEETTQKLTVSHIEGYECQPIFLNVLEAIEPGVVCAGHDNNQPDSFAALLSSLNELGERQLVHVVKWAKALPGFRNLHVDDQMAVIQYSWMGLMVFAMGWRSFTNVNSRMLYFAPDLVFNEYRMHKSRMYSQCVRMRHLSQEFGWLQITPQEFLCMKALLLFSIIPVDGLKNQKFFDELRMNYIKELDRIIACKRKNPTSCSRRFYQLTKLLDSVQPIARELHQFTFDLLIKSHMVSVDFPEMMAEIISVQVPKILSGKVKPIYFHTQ
# Test: qHTS assay to identify small molecule agonists of the androgen receptor (AR) signaling pathway (AID 743036)
# Conditions: HEK293 AR-UAS-bla GripTite, beta-lactamase FRET ratio, 16 h; series mostly up to 62.4 µM
# From the text: U.S. Tox21 Program National Center for Advancing Translational Sciences [NCATS] NIH Chemical Genomics Center [NCGC] U.S. Environmental Protection Agency [EPA] National Institutes of Environmental Health Sciences [NIEHS] National Toxicology Program [NTP] U.S. Food and Drug Administration [FDA] Tox21 Assay Overview: Androgen receptor (AR), a nuclear hormone receptor, plays a critical role in AR-dependent prostate cancer and other androgen related diseases. Endocrine disrupting chemicals (EDCs) and their interactions with steroid hormone receptors like AR may cause disruption of normal endocrine function as well as interfere with metabolic homeostasis, reproduction, developmental and behavioral functions. To identify the compounds that activate AR signaling, GeneBLAzer AR-UAS-bla-GripTite cell line (Invitrogen, Carlsbad, CA, USA) containing a beta-lactamase reporter gene under the control of an Upstream Activator Sequence (UAS) stably integrated into HEK293 cells was used to screen the Tox21 10K compound library.
# Tox21 Assay Protocol Summary: AR-bla cells were dispensed at 2,000 cells/6 uL/well of assay medium into black wall/clear-bottom 1536-well plates using a Multidrop Combi (ThermoFisher Scientific, Waltham, MA) dispenser. After the assay plates were incubated at 37C and 5% CO2 for 4 h, 23 nL of compounds dissolved in DMSO, positive controls or DMSO only was transferred to the assay plate by a Pintool station (Kalypsys, San Diego, CA). The plates were incubated at 37C and 5% CO2 for 16 h. Then 1 uL of LiveBLAzerTM B/G FRET substrate was added using a Bioraptr Flying Reagent Dispenser (FRD) workstation (Beckman Coulter, Indianapolis, IN, USA). The plates were incubated at room temperature for 2 h, and fluorescence intensity was measured by an Envision plate reader (PerkinElmer, Shelton, CT).
row,Compound,outcome
1,CCOc1cc(OCC)c(C(C)=O)cc1OCC,inactive
2,OCCCO,inactive
3,FC(F)(Cl)C(F)(Cl)Cl,inactive
4,COC(=O)Cc1cccc2ccccc12,inactive
5,O=S(=O)(O)c1cc(Cl)c(Cl)cc1Cl,inactive
6,CCOc1ccc(NC(C)=O)cc1N,inactive
7,CC[C@H](NC(C)C)[C@H](O)c1ccc(O)c2[nH]c(=O)ccc12,inactive
8,O=C(OC1C[C@H]2CC[C@@H](C1)[N+]21CCCC1)C(O)(c1ccccc1)c1ccccc1 (stereo partly drawn),inactive
9,Cc1nc(C)c(C)nc1C,inactive
10,CCCC(=O)OCCC(C)C,inactive
11,COC(=O)/C=C/C(C)=C\C=C\C(C)=C\C=C\C=C(C)\C=C\C=C(C)\C=C\C(=O)O,inactive
12,O=C(O)c1cccc(C(=O)O)c1C(=O)O,inactive
13,O=C(O)c1ccc(O)c(O)c1,inactive
14,O=C(c1ccc(Cl)cc1)c1ccc(Cl)cc1,inactive
15,CCCN(C1CCN(C(=O)C2CCNCC2)CC1)[C@@H]1CCc2ccc(OC)cc2C1,inactive
16,O=C(Nc1ccccc1)c1cc([N+](=O)[O-])ccc1Cl,inactive
17,N#C[C@@H]1CC(F)(F)CN1C(=O)CNC1CC2CCC(C1)N2c1ncccn1 (stereo partly drawn),inactive
18,CCOc1ccc2c(c1)C(C)CC(C)(C)N2 (stereo not drawn),inactive
19,CCC[Si](OC)(OC)OC,inactive
20,CCCOC(C)=O,inactive
21,CCCCCCCCCCCCCCCCC(=O)O,inactive
22,Nc1ccc(F)cc1F,inactive
23,O=C(O)c1cc(C(=O)O)c(C(=O)O)cc1C(=O)O,inactive
24,NC(=O)c1ccccc1,inactive
25,CC1(C)[C@@H]2CC[C@]3(C2)[C@@H]1C(=O)CCC3(C)C,inactive
26,Cc1c(N=C=O)cccc1N=C=O,inactive
27,CCCC1CCOC(C)S1 (stereo not drawn),inactive
28,O=C(O)c1ccncc1,inactive
